The record followed here is PubChem BioAssay (NCI).

Some test systems named below: HCT-15 colon; HT29 colon; SNB-75 CNS; SNB-19 CNS; PC-3 prostate; SK-MEL-5 melanoma; UACC-62 melanoma; LOX IMVI melanoma; SK-MEL-2 melanoma; SN12C renal; UO-31 renal; TK-10 renal; ACHN renal; CAKI-1 renal; A498 renal; CCRF-CEM leukemia; MOLT-4 leukemia; U251 CNS; EKVX NSCLC; SK-MEL-28 melanoma.
Common to all, as to assay: NCI-60 one-dose screen, 48 h (100 = growth as untreated, 0 = no growth, -100 = all killed)
Conditions in all cases: 10 µM unless noted

“And” between values parts separate entries of the source, which are not always exact repeats. Equal values may be shown once. The panel holds about 83,000 compounds, 20% with a hit somewhere; the sample as a whole holds those more often.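 Negative percent growth values reflect cell death: -40 means 40% of the cells present at the start died, and -100 means all died.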 The source made the active and inactive calls. Rule for the calls: active = growth percent below 10; inactive = the rest.

`O=C1c2ccccc2C(c2ccccc2)C1c1ccccc1` (configuration not stated): the growth is 71.8% (inactive) with HCT-15 colon; 98.9% (inactive) in the assay on HT29 colon; 63.5% (inactive) in the assay with SNB-75 CNS; 91.9% (inactive) in the assay on SNB-19 CNS; 80.7% (inactive) in the assay on PC-3 prostate; 87.5% (inactive) in the assay with SK-MEL-5 melanoma. The growth in the assay on UACC-62 melanoma was 67.8% (inactive); in the assay on LOX IMVI melanoma it was 88.5% (inactive); with SK-MEL-2 melanoma it was 91.1% (inactive); in the assay on SN12C renal it was 93.5% (inactive); in the assay with UO-31 renal, 79.4% (inactive); in the assay on TK-10 renal it was 124% (inactive). Also, the growth is 98% (inactive) in the assay on ACHN renal; 72.3% (inactive) in the assay with CAKI-1 renal; 102% (inactive) in the assay on A498 renal; 72.2% (inactive) with CCRF-CEM leukemia; 87.8% (inactive) in the assay with MOLT-4 leukemia.
Take `CC1NC(C)c2ccc3ccccc3c2O1` (configuration not stated): the growth in the assay on HCT-15 colon was 106% (inactive); with HT29 colon, 99.8% (inactive); in the assay with SNB-75 CNS, 85.6% (inactive); with U251 CNS, 109% (inactive); in the assay with PC-3 prostate, 93.3% (inactive); in the assay with SK-MEL-5 melanoma, 104% (inactive). For the same molecule, the growth in the assay on UACC-62 melanoma was 93.7% (inactive); in the assay on LOX IMVI melanoma, 97.7% (inactive); in the assay with SK-MEL-2 melanoma, 100% (inactive); in the assay on EKVX NSCLC it was 123% (inactive); with SN12C renal, 99.1% (inactive); in the assay with UO-31 renal, 69.4% (inactive). The growth is 110% (inactive) with TK-10 renal; 98.3% (inactive) in the assay with ACHN renal; 96.7% (inactive) with CAKI-1 renal; 84.8% (inactive) with A498 renal; 97.9% (inactive) in the assay on CCRF-CEM leukemia; 105% (inactive) in the assay on MOLT-4 leukemia.
With `CC(=O)Nc1ccc(OC(C)=O)cc1`, the growth was 13.5% (inactive) and 102% (inactive) in the assay on HCT-15 colon; -0.769% (active) and 105% (inactive) with HT29 colon; 37.6% (inactive) and 94.3% (inactive) in the assay on SNB-75 CNS; 11.7% (inactive) and 102% (inactive) in the assay on U251 CNS; 11.5% (inactive) and 92.8% (inactive) with PC-3 prostate; 92.8% (inactive) in the assay on SK-MEL-5 melanoma. The growth in the assay on UACC-62 melanoma is 18.5% (inactive) and 108% (inactive); in the assay with LOX IMVI melanoma it was -24% (active) and 100% (inactive); with SK-MEL-28 melanoma it was 82.6% (inactive) and 110% (inactive); with SK-MEL-2 melanoma it was -16.6% (active) and 111% (inactive); in the assay on EKVX NSCLC, 49.5% (inactive) and 99.5% (inactive); in the assay with SN12C renal, 20.2% (inactive) and 102% (inactive). For the same molecule, the growth with UO-31 renal was 21.8% (inactive) and 98.6% (inactive); in the assay on TK-10 renal, 42% (inactive) and 99.1% (inactive); with ACHN renal it was 26.8% (inactive) and 110% (inactive); with CAKI-1 renal, 17.8% (inactive) and 98.8% (inactive); with A498 renal, -40.5% (active) and 65.6% (inactive); with CCRF-CEM leukemia, 6.69% (active) and 106% (inactive). Moreover, the growth in the assay on MOLT-4 leukemia is 15.2% (inactive) and 117% (inactive).
In the case of `CCCCCCCCCCCCCCCCC(=O)O`, the growth in the assay with HCT-15 colon is 102% (inactive); in the assay with HT29 colon it was 97.7% (inactive); in the assay with SNB-75 CNS, 101% (inactive); in the assay on U251 CNS, 98% (inactive); in the assay on PC-3 prostate, 104% (inactive); in the assay with SK-MEL-5 melanoma it was 100% (inactive). For the same molecule, the growth in the assay on UACC-62 melanoma was 101% (inactive); in the assay on LOX IMVI melanoma it was 98.4% (inactive); with SK-MEL-28 melanoma it was 117% (inactive); in the assay with SK-MEL-2 melanoma, 103% (inactive); in the assay on SN12C renal, 103% (inactive); with UO-31 renal, 85.7% (inactive). The growth is 86.6% (inactive) in the assay with TK-10 renal; 112% (inactive) with ACHN renal; 104% (inactive) with CAKI-1 renal; 115% (inactive) in the assay with A498 renal; 91.5% (inactive) with CCRF-CEM leukemia; 95% (inactive) with MOLT-4 leukemia.
Regarding `CCCCNC(=O)c1ccccc1C`, the growth in the assay with HCT-15 colon is 93.4% (inactive); in the assay with HT29 colon, 102% (inactive); in the assay with SNB-75 CNS, 99% (inactive); in the assay on PC-3 prostate, 88.2% (inactive); in the assay with SK-MEL-5 melanoma, 93.3% (inactive); with UACC-62 melanoma, 101% (inactive). Further, the growth with LOX IMVI melanoma is 96.9% (inactive); in the assay with SK-MEL-28 melanoma, 101% (inactive); in the assay on SK-MEL-2 melanoma it was 100% (inactive); in the assay with EKVX NSCLC it was 94.9% (inactive); with SN12C renal, 98.5% (inactive); in the assay with UO-31 renal it was 94.4% (inactive). Also, the growth in the assay on TK-10 renal was 97.5% (inactive); with ACHN renal it was 104% (inactive); in the assay on CAKI-1 renal, 96.5% (inactive); in the assay on A498 renal, 126% (inactive); in the assay with CCRF-CEM leukemia, 99.7% (inactive); in the assay with MOLT-4 leukemia it was 98.5% (inactive).
Regarding `O=COCCCc1ccccc1`, the growth is 107% (inactive) with HCT-15 colon; 95.9% (inactive) in the assay on HT29 colon; 109% (inactive) in the assay with SNB-75 CNS; 94.5% (inactive) with U251 CNS; 94.4% (inactive) in the assay on PC-3 prostate; 98.2% (inactive) with SK-MEL-5 melanoma. The growth in the assay with UACC-62 melanoma was 88.7% (inactive); with LOX IMVI melanoma, 99% (inactive); in the assay with SK-MEL-28 melanoma it was 108% (inactive); in the assay with SK-MEL-2 melanoma it was 101% (inactive); with EKVX NSCLC, 98.8% (inactive); in the assay with SN12C renal, 105% (inactive). The growth was 93.2% (inactive) in the assay on UO-31 renal; 92.8% (inactive) in the assay on TK-10 renal; 106% (inactive) with CAKI-1 renal; 83.2% (inactive) in the assay on A498 renal; 108% (inactive) in the assay with CCRF-CEM leukemia; 113% (inactive) with MOLT-4 leukemia.
As for `N=c1sc2ccccc2n1CC(=O)O`, the growth in the assay on HCT-15 colon is 103% (inactive); in the assay on HT29 colon it was 98% (inactive); in the assay with SNB-75 CNS, 100% (inactive); in the assay with U251 CNS, 91.8% (inactive); in the assay on PC-3 prostate, 92.7% (inactive); in the assay on SK-MEL-5 melanoma, 104% (inactive). Moreover, the growth in the assay with UACC-62 melanoma was 97.2% (inactive); with LOX IMVI melanoma it was 98.7% (inactive); in the assay on SK-MEL-28 melanoma, 112% (inactive); in the assay with SK-MEL-2 melanoma it was 95.4% (inactive); in the assay on EKVX NSCLC, 104% (inactive); in the assay on SN12C renal, 94.1% (inactive). The growth in the assay with UO-31 renal is 86.4% (inactive); in the assay with TK-10 renal, 96.9% (inactive); in the assay with ACHN renal, 105% (inactive); with CAKI-1 renal, 97.8% (inactive); in the assay with A498 renal, 102% (inactive); with CCRF-CEM leukemia, 85.8% (inactive). The growth in the assay on MOLT-4 leukemia was 117% (inactive).
